High-throughput results as filed in PubChem BioAssay.
This is a sample that favours compounds with a hit; in the whole collection about 3.8% have one here.
TGFb SMAD3 inh = inhibitors of TGF-b signaling. hit rate 1.2% among 410,000. Potency, µM (top dose mostly 46.1 µM), inactives show top-dose activity, negative = inhibition, most hits filed as inhibitors. HepG2 CAGA-GFP TGF-b/SMAD3 reporter, GFP fluorescence, 18 h; TGF-beta stimulated, 500 pg/mL final; further: on the % scale 0 is the no-effect control and ±100 the full control effect; nearly all actives have a fitted effect of over 65% in size
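First, reporter cells (HEPG2 CAGA-GFP) rested 2 h at 37 degrees C. Next, compounds were pinned in and TGF-beta added to 500 pg/mL final. After 18 h, GFP was imaged per cell and summed per well.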
ATXN2 expr inh = reduces ATXN2 reporter expression in HEK-293 cells. HEK-293 ATXN2-luciferase reporter, luminescence, 24 h. Potency, µM (top dose mostly 57 µM), for the others: top-dose activity change, negative = inhibition, usual class: inhibitors. hit rate 0.72% among 360,000; further: on the % scale 0 is the no-effect control and ±100 the full control effect; nearly all actives have a fitted effect of over 55% in size
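qHTS (up to 57 uM final) was run with 24 h compound exposure of reporter cells at 37 °C. Each well was multiplexed: SteadyGlo luminescence measured ATXN2-luciferase expression after a fluorogenic Gly-Phe-AFC viability readout (25 uM final).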
HepG2 viability = counter-screen for TGF-b inhibitors: cytotoxicity in HepG2 cells; HepG2 CAGA-GFP viability, ATP luminescence, 18 h; Potency, µM (top dose mostly 46.1 µM), for the others: top-dose activity change, negative = cytotoxicity, usual class: cytotoxic; hit rate 0.76% among 410,000
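HepG2 CAGA-GFP cells (1000/well, DMEM with 1% FBS) received compound, then TGF-beta at 500 pg/mL final, and were incubated 18 hours at 37 degrees C. Viability was read by CellTiter-Glo luminescence. Media-only wells were set as complete cell-killing and DMSO as no toxicity.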
ATXN viability = viability counter-screen for ATXN expression inhibitors; S2 cells (HEK-293 line with an ATXN2-luciferase reporter) viability, CellTiter-Fluor protease fluorescence, 24 h; Potency, µM (series often up to 56.7 µM), actives largely listed as cytotoxic; hit rate 0.49% among 400,000; further: nearly all actives have a fitted effect of over 40% in size
HT1080 IDH1KD tx = kills HT-1080 cells with IDH1 knockdown | HT-1080 IDH1 knockdown viability, ATP luminescence, 48 h | Potency, µM (doses to about 46.1 µM), without a hit: top-dose activity, negative = toxicity, most hits filed as cytotoxic | hit rate 2% among 360,000 | AID 686971;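 further: 0% = DMSO wells and -100% = cell-free medium wells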
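CellTiter-Glo luminescence after 48 h compound exposure at 37 degrees C of IDH1-knockdown HT-1080 cells in 5% FBS RPMI. %Activity scaled between DMSO wells and cell-free media wells, with curves fitted and assigned curve classes.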
HT1080-NT tox = kills 2HG-producing HT-1080-NT fibrosarcoma cells | Potency, µM (series often up to 46.1 µM), for inactives: top-dose activity, negative = less viability, most hits filed as cytotoxic | HT-1080-NT fibrosarcoma viability, CellTiter-Glo ATP luminescence, 48 h | hit rate 1.6% among 360,000;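 further: NT is the 2HG producing partner of a matched IDH1 knockdown line; 0% = DMSO-treated cells and -100% = media-only wells without cells; nearly all actives have a fitted effect of over 55% in size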
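Compounds were tested in concentration-response format on HT-1080-NT cells for 48 hours at 37 degrees C. Cell viability came from CellTiter-Glo luminescence; curves were classified by r2, response magnitude and activity.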
* marks the source's active call; other numbers are inactive results; ! = not confirmed by another sample; [ ] = dose if it differs, or a comment. The call rests on the fitted dose curve; in most records, active means well fitted curve in the direction sought with a large enough effect; inconclusive means small, poorly fitted or top-dose-only effect, or another doubt; inactive means no such curve, though single readings can be large; an effect the other way counts as inactive or inconclusive. Potency means the concentration at half of the fitted maximal effect.

Screening O=S(=O)(Nc1nc2ccccc2nc1NCc1ccco1)c1ccc(Cl)cc1 returned TGFb SMAD3 inh inconclusive, ATXN2 expr inh -9%, HepG2 viability -24%, ATXN viability inactive, HT1080 IDH1KD tx inconclusive and HT1080-NT tox inconclusive.
Screening CCOC(=O)c1c(C)[nH]c(CCC(=O)Nc2c(C)cccc2CC)c1C returned TGFb SMAD3 inh 0% and HepG2 viability -14%.
Screening CC(=O)Nc1cc(-c2ccc(N3CCN(C)CC3)cc2)cn2c(-c3ccc(F)c(Cl)c3)cnc12 returned TGFb SMAD3 inh inconclusive, ATXN2 expr inh inconclusive, HepG2 viability -99%, HT1080 IDH1KD tx 16µM* and HT1080-NT tox 21µM*.
`CC(=O)Nc1ccc(C=NNc2ccc([N+](=O)[O-])cc2S(=O)(=O)Nc2ccccc2C(=O)O)cc1` gave TGFb SMAD3 inh 2%, ATXN2 expr inh 5%, HepG2 viability -4%, ATXN viability inactive, HT1080 IDH1KD tx -4% and HT1080-NT tox -6%.
Screening c1ccc(COc2cccc(-c3cc4nc(NCCN5CCOCC5)ccn4n3)c2)cc1 returned TGFb SMAD3 inh 1%, ATXN2 expr inh 0%, HepG2 viability -29%, ATXN viability inconclusive, HT1080 IDH1KD tx inconclusive and HT1080-NT tox 15µM*.
Cn1c(=O)c([N+](=O)[O-])c(-n2cnc3ccccc32)c2ccccc21 was read as TGFb SMAD3 inh 13µM*, ATXN2 expr inh inconclusive, HepG2 viability -45%, ATXN viability inconclusive, HT1080 IDH1KD tx inconclusive and HT1080-NT tox inconclusive.
COc1ccccc1-c1nnc(C2CCN(C(=O)c3cccc(C)c3)CC2)o1 was read as TGFb SMAD3 inh inconclusive, ATXN2 expr inh 3%, HepG2 viability -1% and ATXN viability inactive.
Cc1cc(C)c(Cn2c3ccccc3c3cnn(CC(=O)NC4CCC(C)CC4)c(=O)c32)c(C)c1 (stereo not drawn) was read as TGFb SMAD3 inh 1%, ATXN2 expr inh 9%, HepG2 viability 2% and ATXN viability inactive.
`CC1=CC(C)C(/C=N/N=C(N)N)C(C)C1` (stereo not drawn) gave TGFb SMAD3 inh inconclusive, ATXN2 expr inh -24%, HepG2 viability 25%, ATXN viability inactive, HT1080 IDH1KD tx 16µM* and HT1080-NT tox inconclusive.
COc1cccc(-c2nn(Cc3ccccc3)cc2CO)c1 was read as TGFb SMAD3 inh -3%, ATXN2 expr inh 59%, HepG2 viability 6%, ATXN viability inactive, HT1080 IDH1KD tx -12% and HT1080-NT tox -15%.
Screening CC(=O)Nc1ccc(S(=O)(=O)Nc2cccc3cccnc23)cc1 returned TGFb SMAD3 inh 0%, ATXN2 expr inh -18%, HepG2 viability -28%, HT1080 IDH1KD tx -12% and HT1080-NT tox 5%.
Screening CCOC(=O)c1c(NC(=O)CSc2cn(CCNC(=O)c3ccc(OC)c(OC)c3)c3ccccc23)sc2c1CCC2 returned TGFb SMAD3 inh inconclusive, ATXN2 expr inh 0%, HepG2 viability -4% and ATXN viability inactive.
`COc1ccc(CCNc2nc(SCc3ccc(Cl)cc3)nc3ccccc23)cc1OC` gave TGFb SMAD3 inh 0% and HepG2 viability -15%.
For O=C(O)c1cccc(NC(=O)c2cccc(NC(=O)C3CCCO3)c2)c1 (stereo not drawn) the results were TGFb SMAD3 inh -18%, ATXN2 expr inh 8.9µM*, HepG2 viability 0%, ATXN viability inactive, HT1080 IDH1KD tx 22% and HT1080-NT tox -1%.
`CC1(C)CC(=O)c2cc(C(=O)Nc3cccc4ccccc34)c(=O)[nH]c2C1` gave TGFb SMAD3 inh -15% and HepG2 viability -33%.
Cc1cnc(NC(=O)c2ccc3c(c2)OCCO3)s1 was read as TGFb SMAD3 inh -11%, ATXN2 expr inh 2.2µM*, HepG2 viability -47%, ATXN viability inconclusive, HT1080 IDH1KD tx 7.3µM* and HT1080-NT tox 7.3µM*.
Screening COc1ccc(S(=O)(=O)Nc2cccc(-c3ccc4nncn4n3)c2)cc1 returned TGFb SMAD3 inh -11%, ATXN2 expr inh -17%, HepG2 viability 1%, ATXN viability inconclusive, HT1080 IDH1KD tx 10µM* and HT1080-NT tox 16µM*.
Cc1cc(Nc2ccc(C)c(C)c2)c2ccccc2n1 was read as TGFb SMAD3 inh inconclusive, ATXN2 expr inh inconclusive, HepG2 viability -16%, ATXN viability inconclusive, HT1080 IDH1KD tx 16µM* and HT1080-NT tox inconclusive.
For CC1(Cc2ccc(C(F)(F)F)o2)C(=O)Nc2cc(-c3ccc(F)cc3F)ccc21 (stereo not drawn) the results were TGFb SMAD3 inh inconclusive, ATXN2 expr inh inconclusive, HepG2 viability 20µM*, ATXN viability inconclusive, HT1080 IDH1KD tx inconclusive and HT1080-NT tox inconclusive.
Screening O=S(=O)(NC1c2cccc3cccc(c23)C1N1CCNCC1)c1ccc(Cl)cc1 (stereo not drawn) returned TGFb SMAD3 inh inconclusive, ATXN2 expr inh -17%[11.3 µM], HepG2 viability -63%, ATXN viability inconclusive, HT1080 IDH1KD tx 21µM* and HT1080-NT tox 18µM*.
Cc1ccccc1NC(=O)c1ccccc1OCC(=O)Nc1ccc(Br)cc1 was read as TGFb SMAD3 inh inconclusive and HepG2 viability -2%.
COc1ccc(Cn2c(=O)c3oc4ccccc4c3n(Cc3ccccc3)c2=O)cc1 was read as TGFb SMAD3 inh -20% and HepG2 viability -19%.
COc1ccccc1NS(=O)(=O)c1cccc(-n2c(O)c(C=Nc3ccccc3C(=O)O)c3ccccc3c2=O)c1 was read as TGFb SMAD3 inh inconclusive, ATXN2 expr inh -19%, HepG2 viability -20%, ATXN viability 20µM*, HT1080 IDH1KD tx inconclusive and HT1080-NT tox inconclusive.
`CCOC(=O)c1c(NC(=O)c2ccc(S(=O)(=O)N3CCC(C)CC3)cc2)sc2c1CCN(C)C2` gave TGFb SMAD3 inh 46% and HepG2 viability -74%.
Clc1ccc2nccnc2c1 was read as TGFb SMAD3 inh inconclusive and HepG2 viability 14µM*.
Screening CC[C@]12c3[nH]c4ccc(Cl)cc4c3CCN1C(=O)[C@@H](CC(=O)NCc1ccc(OC)c(OC)c1)C[C@@H]2C(=O)N1CCN(C(=O)C2CC2)CC1 returned TGFb SMAD3 inh -23%, ATXN2 expr inh -4%, HepG2 viability -6%, ATXN viability inactive, HT1080 IDH1KD tx -6% and HT1080-NT tox -3%.
CCC1(C2CCN(Cc3ccc(C)s3)CC2)NC(=O)N(CC2COc3ccccc3O2)C1=O (stereo not drawn) was read as ATXN viability inactive.
Screening COc1ccc(OC)c(NC(=O)c2c(NCc3ccc(C)o3)sc3c2CCC(C)C3)c1 (stereo not drawn) returned TGFb SMAD3 inh inconclusive, ATXN2 expr inh inconclusive, HepG2 viability -72% and ATXN viability inconclusive.
